Rows were chosen to be rich in hits. Some 19% of all compounds tested hit in one or more screens of this group.
Pf growth 96h – Primary qHTS for delayed death inhibitors of the malarial parasite plastid, 96 hour incubation. P. falciparum luciferase reporter growth, 96 h. Potency, µM (highest dose often 28.7 µM), without a hit: at the top dose activity change, negative = inhibition, most hits filed as inhibitors. 320,000 tested, 6.9% active; also: potency is read from the fitted curve at half-maximal effect; % is scaled to controls: 0 for no effect and ±100 for the full control effect
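Plates of compound plus infected erythrocytes (2% hematocrit, 0.05% parasitemia final) incubate 96 hours, 37 C, 5% CO2. Detection reagent added; reduced luminescence from the parasites' luciferase reporter flags inhibition.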
CHX counter – Cycloheximide Counterscreen for Small Molecule Inhibitors of Shiga Toxin; cell reporter, cycloheximide protein synthesis inhibition counterscreen; max response, %; 300,000 tested, 12% active; AID 2314, 2010; in the data active = max response mostly above about 13%, no sharp cut-off; inactive = mostly below about 14%; also: read at 38.3 µM for the half of the compounds with a filed dose; 0% is about no effect
Marburg entry inh – qHTS for inhibitors of binding or entry into cells for Marburg Virus; 300,000 tested, 1.8% active; Marburg virus pseudotyped entry inhibition, cell reporter; Potency, µM (series often up to 37.8 µM), for the others: at the top dose activity change, negative = inhibition, usual class: inhibitors; calls by dose curve; tested in HEK293 cells; also: potency is read from the fitted curve at half-maximal effect; % is scaled to controls: 0 for no effect and ±100 for the full control effect
Lassa entry inh – qHTS for Inhibitors of binding or entry into cells for Lassa Virus; AID 540256, 2011; 300,000 tested, 1.2% active; Lassa virus pseudotype entry inhibition, cell reporter; Potency, µM (series often up to 37.9 µM), without a hit: at the top dose activity change, negative = inhibition, actives largely listed as inhibitors; calls by dose curve; tested in HEK293 cells; also: potency is read from the fitted curve at half-maximal effect; % is scaled to controls: 0 for no effect and ±100 for the full control effect; nearly all actives have a fitted effect of over 50% in size
Pf growth 48h – Primary qHTS for delayed death inhibitors of the malarial parasite plastid, 48 hour incubation; P. falciparum luciferase growth in erythrocytes, 48 h; Potency, µM (titrated, usually from 28.7 µM), for inactives: top-dose activity change, negative = inhibition, actives largely listed as inhibitors; 310,000 tested, 5.9% active; AID 504832, 2011; also: potency is read from the fitted curve at half-maximal effect; % is scaled to controls: 0 for no effect and ±100 for the full control effect
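A one-generation exposure of luciferase-tagged malaria parasites in RPMI 1640/Albumax erythrocyte culture, 37 C and 5% CO2. Inhibition is inferred from decreased luminescence after adding detection reagent.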
Shiga inhibitor – A qHTS for Small Molecule Inhibitors of Shiga Toxin; Vero cells, Shiga toxin protein synthesis inhibition reporter; inhibition, % at 38.7 µM; 290,000 tested, 9.2% active; in the data active = inhibition mostly above about 28%, no sharp cut-off; inactive = mostly below about 43%; also: 0% is about no effect
Active calls of the source: *; ? = inconclusive; . = not tested or not shown; [ ] = remark or other dose. Unless noted, calls follow the shape of the dose curve; as a rule, active = well fitted inhibition curve with a large enough effect; inconclusive = small, poorly fitted or top-dose-only effect, or another doubt; inactive = no such curve, though single readings can be large or run the other way.

SMILES	Pf growth 96h	CHX counter	Marburg entry inh	Lassa entry inh	Pf growth 48h	Shiga inhibitor
Cc1cc(-n2cnc(-c3cn[nH]c3C)n2)no1	100%	12	-9%[46.1 µM]	5%[46.1 µM]	108%	72*
O=C1N(Cc2cccnc2)C[C@@H]2C[C@@H](c3ccccc3C(F)(F)F)N3CCC[C@@]123	?	7	.	.	?	-9
CCCc1cc(C(=O)Nc2ccc(C)cc2)no1	1%	34*	.	.	.	127*
C/C(CC(=O)Nc1ccc2c(c1)OCO2)=N\NC(=O)c1ccc(N)cc1	8%	22*	?	-40%[46.1 µM]	21%	53*
Cc1ccc(C)c(OCc2nnc(N)s2)c1	?	2	?	2%	44%	-7
Cc1cc(C(=O)Nc2ccc3c(c2)OCCO3)c(C)o1	.	28*	?	?	150%	68*
CCOC(=O)C1=NN(C(=O)c2ccccc2)C(O)(c2ccc(C)cc2)C1 (stereo not given)	-1%	45*	-21%[46.1 µM]	12%	5%	89*
COc1ccc(-c2cc(C3CCNCC3)[nH]n2)cc1	2.3µM*	10	.	.	2.6µM*	23
COC(=O)[C@@H]1C[C@H]2CC[C@H](O)C[C@H]2N1Cc1ccccc1OC(=O)c1cccs1	?	-1	.	.	9.3µM*	-6
CCCCC1C2C(=O)N(c3ccc(C)cc3)C(=O)C2ON1c1ccccc1 (stereo not given)	0%	35*	.	.	39%	104*
c1cc2c3c(cccc3c1)C(N1CCOCC1)=N2	13%	15	19%[14.2 µM]	?	32%	-13
CC(C)(C)NC(=O)c1cc(Cl)ccc1[N+](=O)[O-]	?	-4	-1%	-1%	-1%	-4
O=C(CCNS(=O)(=O)c1ccc2c(c1)CCC(=O)N2)NCc1cccnc1	?	-1	16%	0%	10%	-13
Cc1cccc(CSC(=N)N)c1	-27%	-3	?	-26%	-1%	-13
CC1CC(C)CN(C(=O)CSc2nnc(-c3ccco3)o2)C1 (stereo not given)	?	13*	10%[46.1 µM]	15%	-15%	47
CCOC(=O)c1ccc(NC(=O)NCc2ccc(OC)cc2)cc1	-9%[5.75 µM]	13	-11%	?	?	31
CCOC(=O)c1c(NC(C)=O)sc(/C(C)=N/Nc2ccc(C(=O)O)cc2)c1C	22%	70*	?	0%[46.1 µM]	-7%	59*
O=C(Nc1nc2c(s1)CCCC2)c1ccc2ncsc2c1	?	41*	.	.	-61%	67*
N#Cc1cccc(C#N)c1N1CCC(C#N)CC1	45%	13	-25%[46.1 µM]	15%	-2%	-3
Cc1sc2ncnc(SCC(=O)NNC(=O)c3ccco3)c2c1C	-5%	-3	.	.	19%	-2
COc1ccc(CCNC(=S)Nc2cccc3ccccc23)cc1	45%	-2	-17%	1%	-25%	20
COc1ccc(C(NC(=O)/C=C\c2ccco2)c2ccc(OC)c(OC)c2)cc1 (stereo not given)	?	25*	-6%	-16%	?	105*
CCC12CN(S(=O)(=O)c3ccc(C)cc3)CC(CC)(CN(S(=O)(=O)c3ccc(C)cc3)C1)C2=O	2.3µM*	-3	?	-28%	.	15
Cc1cc(C)nc(N/N=C/c2ccc(Cl)cc2)n1	-9%	13*	.	.	-6%	32
CC(=O)N1CCC(C(=O)Nc2ccc3c(c2)CCC3)CC1	?	-3	.	.	85%	-16
O=C(COC(=O)C12CC3CC(CC(Cl)(C3)C1)C2)N1CCCCC1	.	.	?	0%[46.1 µM]	.	.
COCCNC(=O)C1c2cc(OC)c(OC)cc2C(=O)N(C)C1c1cccnc1 (stereo not given)	9%	-3	3%	13%	19%	-17
CCCCC(=O)N/N=C/c1c(O)n(Cc2ccc(F)cc2)c(=O)[nH]c1=O	-6%	-1	?	-7%	-4%	-8

Bioassay records as filed in PubChem.
